Screens (PubChem)
TRPML1 blocker: qHTS for Inhibitors of the Human Mucolipin Transient Receptor Potential 1 (TRPML1); 390,000 tested, 0.02% active; TRPML1-inducible cells, Ca2+ dye fluorescence, FDSS; active compounds read low; inhibition of EC80 agonist-evoked calcium signal; AID 624415, 2012; activity change, negative = inhibition, % (concentration not given with the values); in the data active means activity change below about -50%; inconclusive means between about -30% and that limit;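 further: stimulus is agonist 54-4 at its EC80 concentration; on the % scale 0 is the no-effect control and ±100 the full control effect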
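Calcium fluorescence in TRPML1-DL cells induced overnight with Tet: a 110 s read after compound pin addition, then a 110 s antagonist read after challenge with 54-4 at 4 uM final (EC80).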
TRPML1 ag: qHTS for Agonists of the Human Mucolipin Transient Receptor Potential 1 (TRPML1). Mucolipin-1 (Homo sapiens), Q9GZU1. TRPML1-expressing cells, Ca2+ dye fluorescence, FDSS. 410,000 tested, 0.12% active. activation, % (no concentration beside the values); in the data active means activation above about 50%; inconclusive means mostly about 30% to 49%; further: 0% is about no effect
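Agonist activity was taken from a 110 s kinetic Ca2+ dye read on the FDSS after pinning compounds onto TRPML1-DL cells. The cells were seeded at 1,500/well with Tet inducer, incubated about 16 h, then dye-loaded at room temperature.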
TRHR ag: qHTS for Small Molecule Agonists and Allosteric Enhancers of Human TRH Receptor: Primary Screen for Agonists; Thyrotropin-releasing hormone receptor (Homo sapiens), P34981; TRHR cells, calcium flux fluo-8, FDSS agonist mode; activation, % at 2 µM; 360,000 tested, 0.18% active; AID 493084, 2011; in the data active means activation above about 30%; further: 0% is about no effect
Target sequence (P34981 whole entry, looked up): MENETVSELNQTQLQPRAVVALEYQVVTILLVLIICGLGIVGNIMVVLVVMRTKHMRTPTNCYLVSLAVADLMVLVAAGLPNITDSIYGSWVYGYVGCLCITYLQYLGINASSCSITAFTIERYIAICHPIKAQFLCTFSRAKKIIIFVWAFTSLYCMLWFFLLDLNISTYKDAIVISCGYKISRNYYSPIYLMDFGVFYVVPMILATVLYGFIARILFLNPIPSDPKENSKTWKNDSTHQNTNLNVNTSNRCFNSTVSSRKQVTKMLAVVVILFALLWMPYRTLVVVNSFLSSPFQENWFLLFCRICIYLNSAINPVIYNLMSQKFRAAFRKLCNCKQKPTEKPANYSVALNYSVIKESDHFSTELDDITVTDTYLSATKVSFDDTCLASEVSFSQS
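Fluo-8-loaded TRHR cells; 10 s baseline, compound added, kinetic Ca2+ fluorescence read 1/s, agonist mode.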
TRHR PAM: qHTS for Small Molecule Agonists and Allosteric Enhancers of Human TRH Receptor: Primary Screen for Enhancers; AID 493056, 2011; 360,000 tested, 0.66% active; enhancement, % at 2 µM; TRHR cells, fluo-8 calcium fluorescence, EC20 TRH enhancement; in the data active means enhancement above about 30%; further: 0% is about no effect
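TRHR-expressing cells loaded with fluo-8 calcium dye were read kinetically (ex 480/em 530) during compound addition, then stimulated with an EC20 of TRH (10 nM final). Enhancement of the Gq-mediated intracellular calcium response was scored.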
The depositor's hits bear a star; ? = inconclusive; nt = no result shown. A selection: hits, their analogues and other compounds. The true share with any hit is near 0.81%.

SMILES | TRPML1 blocker | TRPML1 ag | TRHR ag | TRHR PAM
CCN1/C(=C/C=C/C2=[N+](CC)c3ccccc3C2(C)C)C(C)(C)c2ccccc21 | -15 | 76* | nt | nt
O=C(Oc1c(Cl)cc(Cl)c2ccccc12)N1CCCCC1 | -13 | 68* | 0 | -8
CN(C)c1ccc(/C=C/[N+](=O)[O-])cc1 | -2 | ? | 31* | -2
COC(=O)C(O)(c1ccc(N(C)C)cc1)C(F)(F)F (stereo unspecified) | -1 | 0 | 0 | 10
COc1cc([N+](=O)[O-])cc([N+](=O)[O-])c1N | nt | -1 | nt | nt
CC1OC(O[C@H]2C[C@@H](O)[C@]3(CO)[C@H]4[C@H](O)C[C@]5(C)[C@@H](C6=CC(=O)OC6)CC[C@]5(O)[C@@H]4CC[C@]3(O)C2)C(O)C(O)C1O (stereo partly specified) | nt | -1 | nt | nt
CNc1ccc2oc(C[C@H]3O[C@@]4(CC[C@H]3C)O[C@H]([C@H](C)C(=O)c3ccc[nH]3)[C@H](C)C[C@H]4C)nc2c1C(=O)O | -4 | 18 | 123* | -17
COC(=O)c1cc(C(O)(C(=O)OC)C(F)(F)F)c(/N=C/N(C)C)s1 (stereo unspecified) | -9 | 0 | 0 | 39*
ClCCN(CCCl)/C(=C\c1ccccc1)c1ccnc2ccccc12 | nt | 23 | nt | nt
COCc1cc(OC(=O)N(C)C)nc2c1c(C)nn2C | 8 | 0 | 0 | -3
O=C(Nc1ccc(OC(=O)N2CCCCC2)cc1)N1CCOCC1 | 27 | 0 | 0 | -3
CC1(C)CSC(=NCc2ccccc2)N1 | 8 | 91* | 77* | -17
Cc1ccc(-n2c(O)c(C=NC3CCCC3)c(=O)[nH]c2=O)c(C)c1 | 9 | 1 | 0 | 41*
CN1CCN(c2ccc(S(C)(=O)=O)cc2[N+](=O)[O-])CC1 | 19 | -1 | 0 | -16
CSc1ccccc1C(=O)C1CCCN(Cc2ccncc2)C1 (stereo unspecified) | -9 | 0 | -1 | 40*
[Hg+][c]1ccccc1 | nt | 0 | nt | nt
Clc1ccccc1NC1=NCCCS1 | 1 | 0 | 0 | 35*
CC(C)(C)c1ccc(O)c(N=Cc2c(O)ccc3ccccc23)c1 | 5 | 14 | 63* | 1
COc1cc([C@@H]2c3cc4c(c(O)c3C[C@H]3COC(=O)[C@@H]32)OCO4)cc(OC)c1OC | nt | -1 | nt | nt
CCOc1ccc(NC(=O)c2c(O)[nH]c(=O)[nH]c2=O)cc1 | 14 | -1 | nt | nt
CN1/C(=C\C=C2C(=O)NC(=O)NC2=O)C(C)(C)c2ccccc21 | -10 | 81* | 101* | 0
COc1ccc(OC)c(NP(=O)(Oc2ccccc2)Oc2ccccc2)c1 | 22 | 3 | 0 | 30*
O=C(/C=C/c1c[nH]c2ccccc12)c1c(O)n(CCc2ccccc2)c(=O)[nH]c1=O | -2 | 14 | 40* | 47*
CC(C(=O)N1CCC2(CC1)OCCO2)C1Sc2ccccc2NC1=O (stereo unspecified) | -2 | 0 | 0 | 35*
Cc1ccc(/C=C2\C(=O)NC(=O)N(CCc3ccc(F)cc3)C2=O)o1 | -10 | 0 | 3 | 37*
SMILES | TRPML1 blocker | TRPML1 ag | TRHR ag | TRHR PAM
CC1=CC(=O)OC2CC3OC4C[C@@H](C)C5OC6CC7O[C@]8(C)C/C=C\C9OC%10CC%11OC(CC(C)C%12OCCO%12)CC(O)[C@]%11(C)OC%10CC9OC8C[C@]7(C)O[C@]6(C)CCC5OC4C[C@]3(C)OC12 (stereo partly specified) | -17 | 14 | nt | nt
CNC(=O)O/N=C/C(C)(C)S(C)=O (stereo unspecified) | nt | 0 | nt | nt
COc1ccc2[nH]cc(CCN)c2c1 | nt | nt | 0 | 31*
ClCCN(CCCl)c1ccc(/C=C/c2sc3ccccc3[n+]2CCCCI)cc1 | nt | 20 | nt | nt
Cc1ccccc1-n1c(/C=C/c2ccc(N(C)C)cc2)nc2ccccc2c1=O | -9 | ? | 93* | 18
Cc1nc2ccccc2c(=O)n1-c1ccc(C(=O)O)cc1 | 7 | 0 | 0 | 31*
